# Source: PubChem BioAssay AID463173 (ICCB-Longwood Screening Facility, Harvard Medical School, 2010)
# Out of some 52,000 compounds screened, about 4,300 (8.3%) were called active. What follows is part of a selection rich in actives, with near analogues and random picks from the rest. A number with no mark means an inactive call. Rule as the data show it: active = survival mostly below about 52% (no sharp cut-off); inactive = mostly above about 56%.
# Tested on: DeltatarO mutant
# Assay: growth inhibition of S. aureus wild type versus tarO mutant, primary screen, teichoic acid synthesis inhibitors, RN4220, OD600 (AID 463173)
# Settings: OD600, 18 h, active compounds read low, screened at 18.75 µg/mL (by protocol)
row,Structure (SMILES),survival
1,COc1ccc2cc3cc(C(=O)NCc4ccc(C)cc4)oc3nc2c1,83%
2,COc1ccc2nc(N(Cc3cccnc3)C(=O)COc3ccccc3)sc2c1,90%
3,CCOc1ccc(CCNC(=O)c2csc3c2CCCCC3)cc1,73%
4,CCOc1ccc(CCNC(=O)c2ccc3c(c2)sc2nc(-c4ccc(F)cc4)cn23)cc1OCC,42% (active)
5,CC1CCN(C(=O)c2cnn(-c3cccc(Cl)c3)c2C2CCN(C(=O)OC(C)(C)C)CC2)CC1,78%
6,CCn1c(=O)c2cc(C(=O)N(CCN(C)C)Cc3ccccc3)sc2c2ccccc21,77%
7,COC(=O)c1c(C)sc(-c2c(-c3cccc(OC)c3)[nH]c3c2c(=O)[nH]c(=O)n3C)c1O,43% (active)
8,CCC(C(=O)N1CCN(c2cc(Cl)ccc2C)CC1)n1nc(C)n2c(cc3occc32)c1=O (stereo unspecified),69%
9,CCOC(=O)c1cccc(NC(=O)N2CC(CC)Oc3ccccc32)c1 (stereo unspecified),54%
10,CCCc1cc(=O)[nH]c(SCc2nc(-c3ccccc3)no2)n1,0% (active)
11,COc1cccc(-c2cc(C(=O)NCCc3ccc(OC)c(OC)c3)no2)c1,173%
12,COc1ccc(-c2nc(Cn3c(SCc4ccccc4F)nc4cccnc43)c(C)o2)cc1,69%
13,O=C(NC1CCCCCC1)c1cc2c(Cl)nc3ccccc3c2s1,116%
14,CCOc1ccc(NC(=O)c2cnn(-c3ccccc3)c2-n2cccc2)cc1,71%
15,CCc1cccc(NC(=O)CCc2c(C)nc3c(c2C)c(=O)n(C)c(=O)n3C)c1,93%
16,CCOC(=O)N1CCC2(CC1)OC(=O)C(C)=C2C(=O)NCc1ccc(C)cc1,70%
17,CC(CCc1ccccc1)NC(=O)CSc1n[nH]c(-c2ccc(F)cc2)n1 (stereo unspecified),126%
18,COc1ccc(OCc2ccc(-c3nc(C#N)c(N4CCC(C(N)=O)CC4)o3)o2)cc1,72%
19,CCCCSc1ncc(C(=O)OCC)c(N)n1,78% (active)
20,Cc1ccc2[nH]cc(S(=O)(=O)c3ccc(C)c(C)c3)c(=O)c2c1,81%
21,O=C(O)c1ccc(NC(=O)c2cc3ccccc3o2)cc1,59%

row,Structure (SMILES),survival
1,Cc1ccc(NC(=O)c2sc3nc4c(cc3c2N)CN(Cc2ccccc2)CC4)cc1,110%
2,c1ccc(Nc2nc(-c3ccncc3)cs2)cc1,100%
3,Cc1ccc(NS(=O)(=O)c2c(C(=O)N3CCC(C)CC3)c(C)n(C)c2C)cc1Cl,126%
4,CCN(C(=O)Cn1c(=O)n(Cc2ccccc2)c(=O)c2c1c1cc(OC)ccc1n2C)c1ccccc1,84%
5,CCOc1ccc(CNC(=O)Cn2c(=O)c3cccn3c3cccnc32)cc1,70%
6,COc1ccc(C(=O)N(Cc2ccco2)Cc2ccccc2F)cc1Cl,98%
7,CN1/C(=C/C(=O)C2CCC2)Sc2ccccc21,56%
8,CC(CNC(=O)c1ccc(Cn2c(=O)c3cccn3c3cccnc32)cc1)c1ccccc1 (stereo unspecified),41% (active)
9,Oc1c(C(c2ccccc2Cl)N2CCCC2)sc2nc(-c3ccco3)nn12 (stereo unspecified),83%
10,COc1ccc(-c2nsc(NC(=O)c3cccc(OC)c3)n2)cc1,85%
11,Cc1cc(Cl)ccc1NC(=O)Cn1nnc2sc(-c3ccccc3)cc2c1=O,106%
12,Cc1ccc2oc(=O)n(CCCOc3ccccc3Cl)c2c1,-4% (active)
13,Cc1ccc(C(=O)COC(=O)c2cc(-c3ccc(Cl)cc3)nc3ccccc23)cc1,136%
14,CCCc1cc(=O)[nH]c2nnc(SCCC(C)C)n12,90%
15,Cc1ccc(NC(=O)Cn2c(=O)n(Cc3ccco3)c(=O)c3ccccc32)cc1,78%
16,CCNC(=O)C1CCCN(c2nnc(C)c3c(C)n(-c4ccc(C)cc4)nc23)C1 (stereo unspecified),78%
17,COc1ccc(NC(=O)c2oc3ccccc3c2NC(=O)C23CC4CC(CC(C4)C2)C3)c(OC)c1,67%
18,Cc1cccc(C(=O)NCCc2nc3ccccc3n2CCC(C)C)c1,99%
19,O=C(CSc1nc2nccnc2c(=O)n1CCc1c[nH]c2ccccc12)Nc1ccccc1F,46% (active)
20,Cc1ccccc1NC(=O)NCCc1c[nH]c2ccccc12,47%
21,O=C1c2[nH]nc(-c3ccccc3O)c2C(c2ccc(Cl)cc2)N1Cc1ccco1 (stereo unspecified),-1% (active)

row,Structure (SMILES),survival
1,COc1ccccc1NC(=O)Cn1c(=O)n(-c2ccc(C)cc2)c(=O)c2ccc(C(=O)NCc3ccco3)cc21,79%
2,CCC(C)c1ccc(OCC(=O)Nc2cccc3ccc(C)nc23)cc1 (stereo unspecified),-3% (active)
3,Cc1c(C(=O)Nc2ccccc2)sc2nc(-c3cc4ccccc4oc3=O)[nH]c(=O)c12,66%
4,CCN1CCN(C(=O)Cn2ncc3c4ccccc4n(Cc4ccccc4F)c3c2=O)CC1,95%
5,Cc1cccc(C2NC(=O)c3c(sc4c3CCN(C)C4)N2)c1O (stereo unspecified),125%
6,CCOC(=O)C1(C)C=C(Nc2ccc(C(N)=O)cc2)C(=O)N1c1ccccc1 (stereo unspecified),68%
7,CC(=O)Nc1nonc1-c1nnc(SCC(=O)Nc2ccccc2Cl)n1C,50%
8,CCc1ccc(-c2nc(CN3CCC(C(=O)NCCc4ccc(Cl)cc4)CC3)c(C)o2)cc1,77%
9,Cc1nc(C)c(-c2ccc(SCC(=O)Nc3ccc(Cl)c(Cl)c3)nn2)s1,46% (active)
10,C[n+]1ccn(CC(=O)c2ccccc2)c1,78%
11,CCCCOC(=O)c1ccc(NC(=O)/C(C#N)=C/c2ccc(C)o2)cc1,49% (active)
12,CCCOc1ccc(C2c3c(-c4ccccc4O)n[nH]c3C(=O)N2Cc2ccncc2)cc1OCC (stereo unspecified),90%
13,O=C(NCc1cccc(F)c1)c1cccc(NC(=O)c2nsc3ccccc23)c1,85%
14,CCCC1=Nc2cc(C(=O)NC3CCCC3)ccc2Sc2ccc(C)cc21,46% (active)
15,CCOc1ccc(N2C(=O)N(Cc3ccc(C)cc3C)c3ccccc3S2(=O)=O)cc1,94%
16,Cc1ccc(Cn2c(SCc3ccc(C(=O)NC4CCCCC4)cc3)nc3ccncc32)cc1,71%
17,CC(C)c1ccc(C2c3c(-c4ccccc4O)n[nH]c3C(=O)N2CCc2ccccc2)cc1 (stereo unspecified),50%
18,Cc1c(Cl)cccc1NC(=O)Nc1ccc2snnc2c1,-4% (active)
19,CCOC(=O)c1ccc(Nc2ncnc3c2cnn3-c2cccc(Cl)c2)cc1,75%
